HPGD inh: inhibitors of human 15-hydroxyprostaglandin dehydrogenase (HPGD). P15428. 150,000 compounds, 4.3% hits. purified HPGD, NADH fluorescence kinetic, PGE2 substrate. AID 894. Potency, µM, for inactives: at the highest dose activity change, negative = inhibition, most hits filed as inhibitors; also: potency is read from the fitted curve at half-maximal effect
Target sequence (P15428 whole entry, looked up): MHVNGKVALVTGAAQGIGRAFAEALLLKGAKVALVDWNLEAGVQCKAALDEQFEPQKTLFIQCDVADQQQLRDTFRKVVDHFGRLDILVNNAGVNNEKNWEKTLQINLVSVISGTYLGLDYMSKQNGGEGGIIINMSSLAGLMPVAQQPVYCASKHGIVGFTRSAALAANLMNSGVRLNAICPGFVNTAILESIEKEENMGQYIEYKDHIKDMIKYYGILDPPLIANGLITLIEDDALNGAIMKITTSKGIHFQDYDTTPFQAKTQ
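20 nM HPGD preincubated 15 min at room temperature with compound in 50 mM Tris-HCl pH 8, 0.01% Tween 20. Started with 1 mM NAD+ and 30 uM prostaglandin E2; NADH fluorescence (360/450 nm) read 5 times over 30-s intervals, last minus first.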
IMPase inh: cell-permeable inhibitors of inositol monophosphatase (IMPase); 120,000 tested, under 10 active; CHO-M1 cells, IP1 accumulation, HTRF TR-FRET ratio; inhibition (IP1 accumulation), % at 46.1 µM; P97697; active = well fitted curve in the direction sought with a large enough effect in the signal ratio, not every such curve was filed as active; inconclusive = small, poorly fitted or top-dose-only effect, or a change in a side signal; inactive = no such curve, though single readings can be large or run the other way; the % refers to the signal ratio;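 also: cells stimulated with carbachol in lithium chloride buffer; plate controls were DMSO basal wells for no effect and reference inhibitor wells for full effect; higher means more IMPase inhibition seen as more IP1 and lower FRET ratio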
Target sequence (P97697 whole entry, looked up): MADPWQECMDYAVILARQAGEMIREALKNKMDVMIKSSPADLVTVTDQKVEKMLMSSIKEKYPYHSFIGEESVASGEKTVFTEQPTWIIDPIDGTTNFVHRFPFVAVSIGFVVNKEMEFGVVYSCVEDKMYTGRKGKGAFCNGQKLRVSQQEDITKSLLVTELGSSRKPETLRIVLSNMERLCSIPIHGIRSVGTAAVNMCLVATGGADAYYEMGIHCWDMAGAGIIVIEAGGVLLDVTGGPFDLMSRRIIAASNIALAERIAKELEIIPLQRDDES
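CHO-M1, 2000 cells/well, cultured 16–30 h; cpd up to 46 uM; carbachol (50 uM solution, stimulation buffer w/ 50 mM LiCl, pH 7.4), 30 min 37C; IP-One TR-FRET, 10 min RT; Ex 320/Em 665, 620; Hill-fit AC50.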
ALOX12 inhib: inhibitors of human 12-lipoxygenase (ALOX12); P18054; purified 12-hLO, xylenol orange hydroperoxide absorbance; Potency, µM (doses to about 57.1 µM), inactives show top-dose activity change, negative = inhibition, hits mostly inhibitors; 150,000 compounds, 0.12% hits; AID 1452; active = well fitted curve in the direction sought with a large enough effect; inconclusive = small, poorly fitted or top-dose-only effect, or another doubt; inactive = no such curve, though single readings can be large; an effect the other way counts as inactive or inconclusive; also: potency is read from the fitted curve at half-maximal effect; nearly all actives have a fitted effect of over 55% in size
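Purified human 12hLO (150 nM final) was preincubated with compounds for 15 min at room temperature in 25 mM Hepes pH 7.0, 0.01% Triton X-100, then reacted with 40 uM arachidonic acid for 30 min. Hydroperoxide was detected with ferrous iron/xylenol orange.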
ALDH1A1 inh: inhibitors of human aldehyde dehydrogenase 1A1. AID 1030. Purified ALDH1A1, NADH fluorescence, propionaldehyde substrate. 220,000 compounds, 7.3% hits. Potency, µM (highest dose often 75.3 µM), for inactives: top-dose activity, negative = inhibition, actives largely listed as inhibitors;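 also: potency is read from the fitted curve at half-maximal effect; plate controls were no enzyme wells and a reference inhibitor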
IMPase Li cell: IMPase inhibition in cells with lithium potentiation; Potency, µM (top dose mostly 59.4 µM), for the others: top-dose activity, negative = IMPase inhibition, actives largely listed as inhibitors; CHO-M1 cells, IP1 TR-FRET (IP-One), carbachol + lithium; 210,000 compounds, 0.35% hits; AID 1457; active = well fitted curve in the direction sought with a large enough effect; inconclusive = small, poorly fitted or top-dose-only effect, or another doubt; inactive = no such curve, though single readings can be large; an effect the other way counts as inactive or inconclusive;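 also: IP1 builds up when IMPase is blocked and the TR-FRET signal falls; potency is read from the fitted curve at half-maximal effect; plate controls were basal vehicle for no effect and high inhibitor control for full effect; nearly all actives have a fitted effect of over 50% in size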
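Lithium-sensitised IP1 accumulation assay; M1-expressing CHO cells treated 30 min at 37C with compound. Competitive antibody detection by time-resolved FRET followed a 10 min room-temperature lysis step.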
PNC assembly inh: blocks assembly of the perinucleolar compartment; PC3M PTB-GFP, PNC prevalence imaging, 16 h; active compounds read low; AID 2417; 140,000 compounds, 3.1% hits; activity change (PNC), negative = inhibition, % at 10 µM;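 active = readout at or below -70, meaning at least 70% loss of cells showing the perinucleolar compartment, a nuclear body marking cancer cells; inconclusive = readout between -30 and a set limit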;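 also: plate controls were DMSO wells for no effect and camptothecin positive control wells for full effect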
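Read-out is percentage of cells bearing a perinucleolar compartment, from automated 20x imaging of fixed, Hoechst-stained PC3M PTB-GFP cells. Cells were seeded 4 h, then exposed 16 h to compound (23 nl of library stock) in duplicate plates.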
Active calls of the source: *; ? = inconclusive; · = not tested or not shown; [ ] = dose if it differs, or a comment. Only some compounds are listed: those with a hit (about 11% of all), similar ones and a draw of the others. Unless noted, calls follow the shape of the dose curve; as a rule, active = well fitted inhibition curve with a large enough effect (not every such curve was filed as active); inconclusive = small, poorly fitted or top-dose-only effect, or another doubt; inactive = no such curve, though single readings can be large or run the other way. Unless noted, % is scaled to controls: 0 for no effect and ±100 for the full control effect.

SMILES	HPGD inh	IMPase inh	ALOX12 inhib	ALDH1A1 inh	IMPase Li cell	PNC assembly inh
NCCC[C@@H](CC(=O)N[C@@H]1CCCC[C@H]1C(=O)N[C@H](CC(=O)N[C@@H](CCC(=O)O)CC(=O)O)Cc1ccccc1)NC(=O)C[C@H](Cc1c[nH]c2ccccc12)NC(=O)[C@@H]1CNCC[C@H]1N	-5%	·	0%	-6%	4%	·
O=C(O)C1CC[C@@](C(=O)O)(c2ccccc2)c2ccccc21 (stereo not given in full)	-3%	·	·	16%	10%	·
COc1cccc(/C=C2\SC(=O)N(CCC(=O)NNC(=O)c3cccc(Cl)c3)C2=O)c1	-12%	2	2%	6%	9%	-86*
COc1cc(/C=N/NC(=O)c2cc(C)oc2C)cc(OC)c1OC	·	·	·	-3%	0%	·
Cc1nnc(SCc2ccc(Cl)cc2Cl)[nH]c1=O	16µM*	-2	3%	14%	6%	?
CCOc1ccc(C2c3cc(OCC)c(OCC)cc3CC(=O)N2c2ccc(C(=O)O)cc2)cc1OCC (stereo not given)	·	-4	·	·	·	·
O=Cc1ccc(-c2nc3ccccc3s2)o1	·	·	·	?	-5%	·
COc1ccc(CSc2nnc(NC(C)=O)s2)cc1[N+](=O)[O-]	·	·	·	7%	0%	·
CO/N=C(/C(=O)N[C@@H]1C(=O)N2C(C(=O)O)=C(COC(N)=O)CS[C@H]12)c1ccco1	-2%	·	-2%	?	12%	·
CCOc1ccccc1Nc1nc(-c2ccc(C)cc2)c(CC(=O)O)s1	·	2	·	·	·	·
Cc1nn(CCCC(=O)Nc2sc3c(c2C#N)CCC3)c(C)c1[N+](=O)[O-]	22µM*	7	-3%	2.5µM*	17%[38.3 µM]	3
CCCn1c2ccc(C)cc2c2nnc(SCCN3CCCCC3)nc21	·	16	·	·	·	·
Cc1ccc(C(C)C)c(OCc2ccc(C(=O)N/N=C/c3ccc(O)c(O)c3)cc2)c1	?	·	-3%	-5%	-7%	-124*
CS(=O)(=O)N1CCc2cc(C(=O)N3CCCCC3)ccc21	3.2µM*	-2	25%	-12%	0%	-1
COc1ccc(CNC(=O)C2=C(C)C(=O)OC23CCC(C)CC3)cc1 (stereo not given)	-8%	-1	-6%	5.6µM*	-4%[38.3 µM]	-8
NC(=S)Nc1ccc(Oc2ccc(NC(N)=S)cc2)cc1	22µM*	3	?	28µM*	4%[38.3 µM]	?
CCN(CC)c1ccc(NC(=O)CSc2nc(C)cc(=O)[nH]2)cc1	-2%	16	-6%	10%	7%[38.3 µM]	-10
C/C(=N\Nc1ccc(S(=O)(=O)N2CCOCC2)cc1[N+](=O)[O-])C(C)C	·	·	·	18µM*	26%	·
O=C(Nc1ccc(OC(F)F)c(Cl)c1)C(c1ccccc1)c1ccccc1	-4%	8	2%	14µM*	27%	?
O=C(N/N=C/C1CC2CCC1C2)c1c[nH]c2ccccc12 (stereo not given)	·	·	·	14µM*	9%	·
Cc1nc2cnc(N(C)C)nc2n(CCc2ccccc2)c1=O	·	·	·	?	15%	·
COc1ccc(-c2cc(N)n(S(=O)(=O)c3ccc(C)cc3)n2)c(OC)c1	-15%	7	-28%	?	5%[38.3 µM]	-91*
CCN(c1ccccc1)c1cc(NC)[n+](C)c(C)n1	0%	8	-3%	-13%	8%	·
Cc1cccc(/C=C2/SC(=O)N(Cc3ccccc3Cl)C2=O)n1	-13%	2	-3%	3.2µM*	9%[38.3 µM]	22
COc1ccccc1N(CC(=O)Nc1cc(C)cc(C)c1)S(C)(=O)=O	·	-2	·	·	·	·
SMILES	HPGD inh	IMPase inh	ALOX12 inhib	ALDH1A1 inh	IMPase Li cell	PNC assembly inh
COC(=O)NC1CSCC1OC(=O)CN1C(=O)c2ccccc2C1=O (stereo not given)	-6%	-2	5%	2%	20%[38.3 µM]	-85*
C[N+]1(CCCC[N+]2(C)CCCCCCC2)CCCCCCC1	0%	·	2%[11.4 µM]	8%[13.5 µM]	-1%	·
O=C(CN1C(=O)COc2ccc(Cl)cc21)Nc1ccc(F)cc1	·	0	·	·	·	·
CC(C(=O)O)N1C(=O)/C(=C/c2cccn2C)SC1=S (stereo not given)	-24%	·	-14%	5%	-7%	?
CCOc1ccc(NC(=O)Cn2nnc(-c3ccccc3NC(=O)CC)n2)cc1	-13%	7	-1%	-4%	9%[38.3 µM]	-84*
COc1ccc(N=C2NC(=O)C(CC(=O)NCCc3ccc(OC)c(OC)c3)S2)cc1 (stereo not given)	·	·	·	11µM*	7%	·
COC(=O)Cn1c(=NC(=O)c2sc3ccccc3c2Cl)sc2cc(S(N)(=O)=O)ccc21	?	·	1%	?	-17%	25
COc1ccc(OC)c(-n2c(-c3ccc(C)cc3)n[nH]c2=S)c1	?	?	-4%	18µM*	-19%[38.3 µM]	-2
Cc1ccc(S(=O)(=O)NCC(=O)N(CCc2ccccc2)CC(=O)NCc2ccco2)cc1	-6%	6	-10%	28µM*	-2%[38.3 µM]	-16
O=C(c1cnccn1)N1CCC2(CCN(Cc3ccncc3)CC2)CC1	-11%	·	-2%	0%	13%	·
O=C(O)c1ccc(Oc2ccccc2)o1	·	·	·	2%	·	·
CCC(C)NS(=O)(=O)c1ccc(S(=O)(=O)N(CC(=O)Nc2ccccc2)Cc2ccco2)cc1 (stereo not given)	-11%	5	-2%	25µM*	60%[38.3 µM]	11
O=C(NNC(=S)Nc1ccc(F)cc1)c1ccccc1OC(F)F	-14%	2	-6%	?	31%[38.3 µM]	?
Cc1ccc(C2c3sc(=O)[nH]c3SC3C4CC(C5C(=O)N(C(C)C(=O)O)C(=O)C45)C23)cc1 (stereo not given)	-2%	·	-1%	?	22%	-90*
CC(C)CNC(C(=O)Nc1ccc([N+](=O)[O-])cc1Br)c1ccccc1 (stereo not given)	-23%	7	0%	3.5µM*	19%	-18
OC(COc1ccccc1)CN1CCOCC1 (stereo not given)	-14%	13	2%	10%	1%	-100*
Cc1cccc(NC(=O)CSc2nc3ccccc3nc2N2CCOCC2)c1C	·	1	·	·	·	·
C=CCSc1nc(-c2ccccc2)c(C#N)c(=O)[nH]1	?	?	0%	?	?	11
Cc1ccc(NCc2nnc(SCC(=O)c3ccccc3)n2Cc2ccco2)c(C)c1	-21%	9	-21%	10µM*	36%[38.3 µM]	?
Cc1cc(C(=O)Nc2sc3c(c2C#N)CCC(C(C)(C)C)C3)no1 (stereo not given)	?	-1	-1%	?	13%[38.3 µM]	?
O=C(Nc1nc(-c2ccccc2)cs1)c1ccc(N2CCOCC2)c([N+](=O)[O-])c1	-11%	7	-3%	-6%	22%	-19
O=C1NC(=Nc2ccccc2)S/C1=C/c1cccs1	·	·	·	5%	2%	·
